# ClpP mod – qHTS Assay for Activators of ClpP | ATP-dependent Clp protease proteolytic subunit (Bacillus subtilis (strain 168)), P80244 | purified B. subtilis ClpP, FRET peptide cleavage, 20 min | Potency, µM (titrated, usually from 57.5 µM), without a hit: top-dose activity change, negative = active | 1.9% of 340,000 active; active means well fitted falling curve with a large enough effect; inconclusive means small, poorly fitted or top-dose-only effect; inactive means no such curve, though single readings can be large or run the other way; further: potency means the concentration at half of the fitted maximal effect; the source files actives as falling curves though it sought activators and does not explain the sign; nearly all actives have a fitted effect of over 65% in size
# Target sequence (P80244 whole entry, looked up): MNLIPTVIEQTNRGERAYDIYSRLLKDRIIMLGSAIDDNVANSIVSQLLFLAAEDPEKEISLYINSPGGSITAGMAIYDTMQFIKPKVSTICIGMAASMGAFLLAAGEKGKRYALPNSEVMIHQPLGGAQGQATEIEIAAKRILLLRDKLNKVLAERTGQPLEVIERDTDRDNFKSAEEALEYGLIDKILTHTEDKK
#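 FRET quenching reversal measured ClpP activation: 10 microg/mL B. subtilis ClpP at pH 8 with the FRET-FV decapeptide, read at 430 nm after 320 nm excitation. The 20-min minus 0-min signal was scaled between DMSO/no-enzyme wells and ADEP (5.8 microM final).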
# DRD3 agonist – activates the human D3 dopamine receptor; P35462; D3R DiscoveRx beta-arrestin cells, luminescence, 90 min; max activation, %; 0.58% of 410,000 active; in the data active means max activation above about 30%; further: 0% is about no effect
# Target sequence (P35462 whole entry, looked up): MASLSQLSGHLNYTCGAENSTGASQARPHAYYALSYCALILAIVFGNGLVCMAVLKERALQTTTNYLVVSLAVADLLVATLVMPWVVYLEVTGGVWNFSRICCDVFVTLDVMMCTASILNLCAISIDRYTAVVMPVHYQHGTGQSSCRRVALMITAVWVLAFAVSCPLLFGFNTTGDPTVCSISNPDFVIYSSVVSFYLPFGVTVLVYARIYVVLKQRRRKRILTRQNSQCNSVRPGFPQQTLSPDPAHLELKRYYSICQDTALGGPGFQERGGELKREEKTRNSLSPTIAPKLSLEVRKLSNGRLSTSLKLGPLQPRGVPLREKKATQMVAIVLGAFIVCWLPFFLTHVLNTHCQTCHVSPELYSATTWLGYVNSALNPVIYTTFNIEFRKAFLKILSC
#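 Cells at 1500/well, incubated overnight, then treated with pinned compounds (dopamine as control) for 90 min at 37 degrees C. DiscoveRx reagent added for 30 - 60 minutes at room temperature; luminescence read.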
# IL-1B inflam inh – inflammasome signaling inhibition, IL-1 beta readout. THP-1 LPS/ATP IL-1B secretion, AlphaLISA, 16 h; stronger effect = lower value. activity change, % at 57.5 µM. 4.7% of 360,000 active; in the data active means activity change below about -50%; inconclusive means mostly about -30% to -49%; further: on the % scale 0 is the no-effect control and ±100 the full control effect
#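 THP-1 cells pretreated 1 hr with compounds (up to 57.5 uM final), then stimulated with LPS (250 ng/mL final) plus ATP (1.25 mM final); secreted IL-1B measured by AlphaLISA after 16 hr, decreased signal indicating inhibition.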
# D3 antag – D3 dopamine receptor (human) antagonism; max response, negative = inhibition, %; D3R cells, DiscoveRx beta-arrestin luminescence, antagonist mode; stronger effect = lower value; P35462; AID 652054; 2.5% of 360,000 active; in the data active means max response below about -50%; inconclusive means no clear call, values can overlap the other calls; further: on the % scale 0 is the no-effect control and ±100 the full control effect
#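 Cells expressing the human receptor were seeded at 1500 cells/well, incubated overnight at 37 degrees C in 5% CO2, then exposed to library compounds with dopamine controls for 90 minutes at 37 degrees C before luminescent detection.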
# DT40 TDP1 no CPT – qHTS for Inhibitors of human tyrosyl-DNA phosphodiesterase 1 (TDP1): qHTS in cells in absence of CPT; DT40 Tdp1-/- hTDP1 cells, no CPT, ATP luminescence, 48 h; Potency, µM (series often up to 46.2 µM), for inactives: at the top dose activity change, negative = growth inhibition, hits mostly inhibitors; 15% of 420,000 active; AID 686978, 2013; further: potency means the concentration at half of the fitted maximal effect; on the % scale 0 is the no-effect control and ±100 the full control effect; nearly all actives have a fitted effect of over 55% in size
#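 Chicken DT40 Tdp1-/- cells complemented with human TDP1, screened without camptothecin (DMSO vehicle only), 400 cells/well. Compounds pin-transferred, cells incubated at 37 °C for at least 48 hr. Growth read as ATP-dependent luminescence (CellTiter-Glo, 30 min at RT).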
# DT40 TDP1 CPT – DT40-hTDP1 cell growth loss with CPT; chicken DT40 Tdp1-/-;hTDP1 cells + 20 nM CPT, ATP luminescence, 48 h; Potency, µM (highest dose often 46.2 µM), without a hit: at the top dose activity change, negative = growth inhibition, actives largely listed as inhibitors; 12% of 420,000 active; AID 686979; further: potency means the concentration at half of the fitted maximal effect; on the % scale 0 is the no-effect control and ±100 the full control effect; nearly all actives have a fitted effect of over 55% in size
#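 Chicken DT40 Tdp1-/- cells stably complemented with human TDP1 were seeded at 400 cells/well in medium containing 20 nM camptothecin, exposed to pin-transferred compounds, and grown at 37 °C for at least 48 hr. Viability was read as ATP luminescence.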
# Numbers without * were called inactive; ? = inconclusive; / = no result given. Shown are actives, neighbours in structure and some others; about 21% of the full set was active somewhere. Unless noted, the call rests on the fitted dose curve; in most records, active means well fitted inhibition curve with a large enough effect; inconclusive means small, poorly fitted or top-dose-only effect; inactive means flat fitted curve, though single readings scatter.
SMILES,ClpP mod,DRD3 agonist,IL-1B inflam inh,D3 antag,DT40 TDP1 no CPT,DT40 TDP1 CPT
Cc1ncc(CO)c2c1Oc1nc(-c3ccc(Cl)cc3)nc(SCC(=O)N3CCCCC3)c1C2,0.4%,4.1,/,/,16.4µM*,?
Cn1nc(-c2ccccc2)c(CO)c1Oc1ccc(F)cc1,/,-8.8,25.0,-13.7,?,?
Cc1cc(Cl)c(OCCN2C(=O)NC(C)(C)C2=O)c(Br)c1,1.7%,-1.1,31.2,13.4,-23.1%,?
O=C1CC(NS(=O)(=O)c2cccs2)CN1c1cccc(F)c1 (stereo not drawn),/,13.8,-4.3,-5.0,?,?
COc1cccc(NC(=O)C2(C)CCN2Cc2ccc(SC)cc2)c1 (stereo not drawn),1.3%,-1.1,16.8,14.7,?,?
O=C(Cn1nnc(-c2ccccc2NC(=O)c2ccccc2F)n1)NCc1ccco1,-2.5%,2.0,9.4,21.8,2.4%,-10.2%
O=C(Nc1c2c(nn1-c1ccc(Cl)cc1)CS(=O)(=O)C2)c1ccc2c(c1)OCO2,-4.7%,-23.1,-3.4,-8.8,-3.1%,-8.2%
O=C(c1ccco1)N1N=C(C2CCCCC2)CC1(O)C(F)(F)F (stereo not drawn),/,4.2,29.0,7.5,-10.3%,0.2%
COc1ccc(OC)c(/C=C/c2[nH]c(=O)[nH]c(=O)c2[N+](=O)[O-])c1,0.0%,0.3,-59.0*,-5.3,1.8%,18.6%
CN(C)C/C(Cl)=C(\Cl)c1ccccc1,0.5%,0.7,-5.2,33.1,5.17µM*,5.17µM*
COc1ccc(N2CCN(c3oc(-c4ccccc4C)nc3S(=O)(=O)c3ccccc3)CC2)cc1,-22.5%,4.5,/,/,9.2µM*,11.6µM*
CCC(Sc1nc(C)cc(C)n1)C(=O)Nc1cc(C)on1 (stereo not drawn),/,-0.2,-6.0,-52.8*,-17.2%,21.8%
CCOP(=O)(c1ccccc1)c1nc(-c2ccccc2C)oc1N1CCCCC1 (stereo not drawn),?,1.6,?,-15.4,13µM*,13µM*
COc1ccc(SCC(=O)c2cc(C)c(OC(=S)N(C)C)c(C)c2)cc1,-1.9%,-0.4,-19.6,-50.9*,?,20.6µM*
C=C1CCN(c2ccc(C(=O)NCCC)cc2[N+](=O)[O-])CC1,1.9%,-19.8,-55.4*,-10.1,16.4µM*,16.4µM*
Cc1c(C(=O)NCc2ccc(F)cc2)oc2ccc(S(=O)(=O)N3CCOCC3)cc12,/,2.3,-22.0,9.8,14.6µM*,?
CC(C)(C)c1nc(SCC(=O)N2CC(=O)Nc3ccccc32)c2ccccc2n1,/,-0.6,0.0,-0.5,-26.8%,2.9%
O=C(NCCF)C1Nc2ccc(OC(F)(F)F)cc2C2C=CCC12 (stereo not drawn),-3.3%,16.7,-0.4,10.7,-24.2%,?
O=C(CCC1N=C2c3ccccc3N=C(SCc3ccccc3Cl)N2C1=O)NCc1ccco1 (stereo not drawn),?,-1.8,?,-15.8,18.4µM*,?
O=C(c1cccnc1Cl)N1CCOCC1,/,2.4,15.0,12.9,-8.8%,?
Cc1ccccc1CSc1nc(-c2cccc(F)c2)nc2c1Cc1c(CO)cnc(C)c1O2,0.8%,-0.4,/,/,-10.0%,-8.4%
CCCCCCCCN1C(=O)[C@H](CC(=O)NCCCN2CCCC2=O)C[C@@]2(C(=O)OCC)CCCC=C12,-3.3%,-1.3,-12.2,18.4,?,?
O=C(NCC1CC1)C1Cc2c(-c3cccc(F)c3)ccnc2O1 (stereo not drawn),-10.9%,6.1,-14.4,-2.9,?,-8.4%
Cc1ccc(NCCN(C)C)c2c(=O)c3cc(O)ccc3sc12,-1.1%,-6.1,-102.2*,-18.6,0.184µM*,0.146µM*
COc1cc(OC)cc(C(=O)Nc2ccc(C(=O)c3ccncc3)cc2)c1,-1.2%,5.2,-24.3,-9.6,?,?
SMILES,ClpP mod,DRD3 agonist,IL-1B inflam inh,D3 antag,DT40 TDP1 no CPT,DT40 TDP1 CPT
O=C(CN1C(=O)NC(Cc2c[nH]c3ccccc23)C1=O)NCC(F)(F)F (stereo not drawn),-0.8%,2.7,4.5,1.7,2.8%,-0.9%
COc1ccc(CNC(=O)C2CC(C)=C(C)CC2C(=O)O)cc1OC (stereo not drawn),/,2.7,24.4,16.5,1.3µM*,1.3µM*
COc1ccc(S(=O)(=O)Nc2ccc3c(c2)N(C(C)=O)CCC3)cc1F,-29.7%,6.9,/,/,18.4µM*,14.6µM*
COc1ccc(C)cc1NC(=O)N1CCN(c2cc(-c3noc(C)n3)ccc2C)CC1,-4.7%,-4.6,/,/,23.1µM*,?
Cc1ccc(C)c(N(C(=O)CCC(=O)Nc2cc(C)on2)C(C(=O)NC2CCCC2)c2ccco2)c1 (stereo not drawn),1.1%,3.6,-6.2,12.8,23.1µM*,16.4µM*
C/C(=C\C(=O)c1ccccc1)Nc1ccc(Cl)c(Br)c1,0.5%,3.8,13.3,-55.1*,?,?
Cc1ccc(SCC(=O)Nc2ccc(-c3nnc(-c4ccco4)o3)cc2)cc1,?,7.8,-6.1,-10.9,?,?
CCOC(=O)c1[nH]c2c(c1C)C(=O)CC(c1ccco1)C2 (stereo not drawn),0.7%,-3.5,81.8,-12.1,0.0411µM*,0.581µM*
Cc1cc(C)cc(N(CC(=O)NCCSc2ccccn2)S(=O)(=O)c2ccccc2)c1,3.8%,-8.8,-11.8,-20.5,25.9µM*,?
Cc1ccc(N(CC(=O)Nc2ccc3c(c2)OCCO3)S(C)(=O)=O)cc1,/,-12.3,-10.9,-89.2*,-27.6%,2.4%
O=C1OCCC1Sc1nnnn1-c1ccccc1 (stereo not drawn),-0.6%,-9.2,13.4,4.6,2.7%,1.3%
O=C(c1cc(=O)[nH]c2ccccc12)N(Cc1nnc(-c2ccccc2Cl)o1)C1CC1,/,1.0,-8.3,5.9,?,13µM*
CC(C)C[C@H](NC(=O)N1CCCCCC1)C(=O)N[C@H](Cc1cn(C)c2ccccc12)C(=O)N[C@H](Cc1ccccn1)C(=O)O,/,/,/,/,-0.4%,-1.8%
CC(C)OCCCNc1ncnc2c1nc1n2CCCC1,0.9%,13.0,22.0,3.5,-3.0%,-23.3%
CC1CCc2[nH]c3ccc(C(=O)N(C)CC(=O)Nc4ccccc4Cl)cc3c2C1 (stereo not drawn),-5.4%,-4.9,-24.0,-20.0,14.6µM*,?
CCN1CCCC1Cn1cnc2c([nH]c3ccc(OC)cc32)c1=O (stereo not drawn),/,-7.9,-23.0,0.4,-19.2%,-18.6%
Cc1cc(C(=O)NCC2CCC3(CCN(Cc4ccc5ccccc5c4)CC3)O2)n(C)n1 (stereo not drawn),/,/,/,/,16.4µM*,20.6µM*

# From PubChem BioAssay
